# Source: PubChem
# The full list was thinned out, with hits kept by preference.
# GluA2 TARP mod: modulates AMPAR-stargazin complexes; O88602+P19491; HEK293 GluA2+stargazin, membrane potential dye (FDSS), glutamate EC50; hits were called plate by plate, in both directions; calls only at 30 µM; actives 3.5% (n = 40,000);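 active = any of four per-well response measures lying three or more SD from its plate-wide compound average, in either direction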
# GIRK2 activator: Activators of human GIRK2-containing channels; 34,000 tested, under 10 active; P48051; activation (% efficacy), % for hits at 37.5 µM; HEK293 GIRK2/NPY4 cells, thallium flux fluorescence;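 active = primary screen hit, no activity in plain HEK293 cells, and in GIRK2-only cells above 5% efficacy rising with concentration; inactive = the rest, including fluorescent compounds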;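 note: efficacy is normalized control-subtracted fluorescence 15 s after thallium addition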
# * marks the source's active call; other numbers are inactive results; i = inactive; · = not tested or not shown; + = active, no number.
SMILES,GluA2 TARP mod,GIRK2 activator
COc1ccc(CCC(=O)Nc2ccc(N3CCCCC3=O)c(OC)c2)cc1,i,i
CCSc1nnc(NC(=O)Cn2c(-c3cnccn3)nc3ccccc32)s1,i,i
O=C(Nc1nc2ccc(Cl)cc2s1)c1cc(=O)c(OCc2ccc(F)cc2)co1,i,i
Cc1ccccc1CC(=O)NCCn1nc(-c2cccs2)ccc1=O,+,i
O=C(NCCOc1ccc(F)cc1)c1ccc([N+](=O)[O-])cc1,i,i
N#Cc1ccc(NC(=O)CSc2ncc(S(=O)(=O)c3cccs3)c(N)n2)cc1,+,i
CSc1ccccc1CN1CCC(CNC(=O)Cc2ccc(F)cc2)CC1,i,i
O=C(Nc1nc2ccc([N+](=O)[O-])cc2s1)c1ccc(=O)n(Cc2c(F)cccc2Cl)c1,+,i
CCS(=O)(=O)c1cccc(C(=O)N(CCN2CCOCC2)c2nc3ccccc3s2)c1,i,i
CCC(=O)Nc1ccc2c(c1)CC(=O)N2C,i,·
COc1ccccc1CNC(=O)C(=O)NCC1CCN(C(=O)/C=C/c2ccco2)CC1,i,i
COc1ccccc1NC(=O)C(C)N1C(=O)c2ccccc2S1(=O)=O (stereo not given),i,i
Cc1nc(C(=O)NCC#CCOc2cccc(C(F)(F)F)c2)cs1,·,i
